Assay [1] in a line: qHTS RealTime-Glo MT Cell Viability Assay in HEK293 cells - 16 hour (AID 1224872). Also: nearly all actives have a fitted effect of over 50% in size. Also: potency is read from the fitted curve at half-maximal effect. As to activity change, negative = cytotoxicity: top concentration of the series differs between compounds. A digest of the protocol: (§1)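 Assay medium contained NanoLuc luciferase plus cell-permeant prosubstrate, added with HEK293 cells at 600 cells/well. After 5 h at 37 C/5% CO2 compounds were added; plates stayed at 37 C for 40 h with serial luminescence reads.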
A general note: Quantitative high-throughput screening tests each substance at several concentrations.

Assay [2] is described as follows: qHTS RealTime-Glo MT Cell Viability Assay in HepG2 cells - 8 hour (AID 1224873). Also: nearly all actives have a fitted effect of over 55% in size. Also: potency is read from the fitted curve at half-maximal effect. A digest of the protocol: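 HepG2 cells (600/well) mixed with RealTime-Glo MT reagent, settled 5 h at 37 C/5% CO2 before compound addition. Nonlytic NanoLuc luminescence from viable-cell prosubstrate reduction read repeatedly during 40 h treatment at 37 C.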
Assay [3] can be described thus: qHTS RealTime-Glo MT Cell Viability Assay in HEK293 cells - 40 hour (AID 1224874). Also: nearly all actives have a fitted effect of over 50% in size. Also: potency is read from the fitted curve at half-maximal effect. The following applies: RealTime-Glo luminescence; max response: active compounds read low. A digest of the protocol:
(§2)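 HEK293 + NanoLuc + prosubstrate, 600 cells/well; 5 h, 37 C/5% CO2; compound 23 nL in DMSO by pintool; 37 C; luminescence read at 0, 8, 16, 24, 32 and 40 h time points.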

Assay [4] is described as follows: A CellTox Green Cytotoxicity Assay to monitor cytotoxicity in HEK293 cells - 24 hour (AID 1224875). Also: nearly all actives have a fitted effect of over 45% in size. Also: potency is read from the fitted curve at half-maximal effect. As to activity change: series mostly up to about 77 µM. A digest of the protocol: (§3)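 Tox21 screen in HEK293: membrane-impermeant cyanine dye fluoresces on binding dead-cell DNA; compound pinned 5 h post-seeding, plates held at 37 C, signal read repeatedly through 40 h.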
The nature of assay [5]: A CellTox Green Cytotoxicity Assay to monitor cytotoxicity in HepG2 cells - 16 hour (AID 1224876). Also: nearly all actives have a fitted effect of over 45% in size. Also: potency is read from the fitted curve at half-maximal effect. A digest of the protocol: (§4)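 Measurements at 0, 8, 16, 24, 32 and 40 h of treatment captured CellTox Green fluorescence in HepG2 cells that had been co-plated with reagent and preincubated 5 h at 37 C/5% CO2.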
Assay [6] in a line: qHTS RealTime-Glo MT Cell Viability Assay in HepG2 cells - 32 hour (AID 1224877). Also: nearly all actives have a fitted effect of over 55% in size. Also: potency is read from the fitted curve at half-maximal effect. The gist of the method:
(§5)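 qHTS, HepG2, 600 cells/well, RealTime-Glo (NanoLuc + prosubstrate) added with cells; 5 h preincubation; DMSO compound addition; 37 C; luminescence at 0/8/16/24/32/40 h.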

Assay [7] can be described thus: A CellTox Green Cytotoxicity Assay to monitor cytotoxicity in HepG2 cells - 24 hour (AID 1224878). Also: nearly all actives have a fitted effect of over 45% in size. Also: potency is read from the fitted curve at half-maximal effect. The gist of the method:
as §4

Assay [8] in a line: A CellTox Green Cytotoxicity Assay to monitor cytotoxicity in HepG2 cells - 40 hour (AID 1224879). Also: nearly all actives have a fitted effect of over 40% in size. Also: potency is read from the fitted curve at half-maximal effect. The gist of the method:
as §4

Assay [9] in a line: A CellTox Green Cytotoxicity Assay to monitor cytotoxicity in HEK293 cells - 32 hour (AID 1224881). Also: nearly all actives have a fitted effect of over 40% in size. Also: potency is read from the fitted curve at half-maximal effect. The gist of the method: as §3
The nature of assay [10]: A CellTox Green Cytotoxicity Assay to monitor cytotoxicity in HepG2 cells - 0 hour (AID 1224882). Also: nearly all actives have a fitted effect of over 35% in size. A digest of the protocol: as §4
Assay [11] can be described thus: A CellTox Green Cytotoxicity Assay to monitor cytotoxicity in HEK293 cells - 8 hour (AID 1224884). Also: nearly all actives have a fitted effect of over 35% in size. Also: potency is read from the fitted curve at half-maximal effect. A digest of the protocol:
as §3

A short description of assay [12]: qHTS RealTime-Glo MT Cell Viability Assay in HepG2 cells - 16 hour (AID 1224885). Also: nearly all actives have a fitted effect of over 50% in size. Also: potency is read from the fitted curve at half-maximal effect. A digest of the protocol:
as §5

Assay [13] can be described thus: qHTS RealTime-Glo MT Cell Viability Assay in HEK293 cells - 24 hour (AID 1224886). Also: nearly all actives have a fitted effect of over 50% in size. Also: potency is read from the fitted curve at half-maximal effect. As to activity change, negative = cytotoxicity: top concentration of the series differs between compounds. A digest of the protocol:
as §1

The nature of assay [14]: qHTS RealTime-Glo MT Cell Viability Assay in HEK293 cells - 8 hour (AID 1224887). Also: nearly all actives have a fitted effect of over 50% in size. Also: potency is read from the fitted curve at half-maximal effect. As to activity change, negative = cytotoxicity: top concentration of the series differs between compounds. The gist of the method:
as §2

The nature of assay [15]: A CellTox Green Cytotoxicity Assay to monitor cytotoxicity in HEK293 cells - 16 hour (AID 1224888). Also: nearly all actives have a fitted effect of over 35% in size. Also: potency is read from the fitted curve at half-maximal effect. A digest of the protocol: as §3
Assay [16] can be described thus: qHTS RealTime-Glo MT Cell Viability Assay in HepG2 cells - 0 hour (AID 1224889). Also: nearly all actives have a fitted effect of over 50% in size. The gist of the method: as §5
Assay [17] in a line: A CellTox Green Cytotoxicity Assay to monitor cytotoxicity in HepG2 cells - 8 hour (AID 1224890). Also: nearly all actives have a fitted effect of over 45% in size. Also: potency is read from the fitted curve at half-maximal effect. The gist of the method: as §4
A short description of assay [18]: qHTS assay to identify small molecule antagonists of the estrogen receptor alpha (ER-alpha) signaling pathway using the BG1 cell line in the presence of 0.1 nM 17-beta-estradiol - cell viability counter screen (AID 1259241). Also: nearly all actives have a fitted effect of over 40% in size. Also: potency is read from the fitted curve at half-maximal effect. The gist of the method:
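Cytotoxicity counter-screen: live-cell protease activity measured by fluorescence (30 min reagent step) in the same wells. Cells were VM7Luc4E2 with endogenous ER-alpha and ERE-driven luciferase, treated 22 hr at 37C alongside 0.1 nM 17beta-estradiol final.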

Assay [19] is described as follows: qHTS RealTime-Glo MT Cell Viability Assay in HEK293 cells - 0 hour (AID 1224880). The gist of the method: as §2
Assay [20] can be described thus: A CellTox Green Cytotoxicity Assay to monitor cytotoxicity in HepG2 cells - 32 hour (AID 1224883). Also: nearly all actives have a fitted effect of over 50% in size. Also: potency is read from the fitted curve at half-maximal effect. A digest of the protocol:
as §4

The structures appear in SMILES notation. Values without a mark were called inactive. Inconclusive results are not listed. The source made the active and inactive calls. Calls follow the shape of the dose curve; as a rule, active = well fitted curve in the direction sought with a large enough effect in the repeat runs; inconclusive = weak or mixed curves; inactive = no such curve, though single readings can be large; an effect the other way counts as inactive or inconclusive.
% is scaled to controls: 0 for no effect and ±100 for the full control effect.

As for `CN(C)CCCOC1(Cc2ccccc2)CCCCCC1`, the Potency entry in [1], in assay [2], in assay [4], in assay [5], in assay [6] and in assay [7] was “inactive” each time. For the same molecule, the Potency entry in [8], in assay [9], in assay [10], in assay [11], in assay [12] and in assay [13] was “inactive” in each case. Besides, the Potency result in assay [14], in assay [15], in [16], in [17] and in assay [18] was “inactive” throughout. The max response in assay [3] is 0.0267%.

Turning to `O=C(Nc1ccc(Oc2ccc(Cl)cc2)c(Cl)c1)c1cc(I)cc(I)c1O`, the Potency entry in [1], in assay [2], in assay [4], in assay [5], in assay [6] and in assay [7] was “inactive” in each case. The Potency entry in [8], in [19], in assay [10], in assay [11], in [12] and in [13] was “inactive” each time. The Potency entry in [14], in [15] and in [17] was “inactive” each time. Moreover, the max response in assay [3] is 2.12%.

With `CC(NN)c1ccccc1` (stereo unspecified), the activity change, negative = cytotoxicity in [1] is 0.13% [at 15.8 µM]; in assay [19], -4.11% [at 15.8 µM]; in assay [13] it was -0.0571% [at 15.8 µM]; in [14] it was -8.04% [at 15.8 µM]; in assay [16] it was -3.22% [at 15.8 µM]; in [18], 6.27% [at 19 µM]. Also, the viability change, negative = cytotoxic in [2] was -0.527% [at 15.8 µM]. Besides, the max response in [3] was 2.41%. Besides, the activity change was -7.33% [at 15.8 µM, active compounds read high] in assay [4] and -3.48% [at 15.8 µM, active compounds read high] in assay [15]. For the same molecule, the cytotoxicity increase in [5] is -2.37% [at 15.8 µM]; in [8] it was 0.373% [at 15.8 µM]; in [20], -12.7% [at 15.8 µM]; in [17] it was -3.04% [at 15.8 µM]. In addition, the activity change, negative = cytotoxic in [6] is 1.72% [at 15.8 µM]; in [12], 0.634% [at 15.8 µM]. For the same molecule, the cytotoxicity in assay [7] was -5.39% [at 15.8 µM]; in assay [10] it was -2.26% [at 15.8 µM].

As for `CCCCCCCCCCCCCCCC[N+](C)(C)CCN(Cc1ccc(OC)cc1)c1ncccn1`, the Potency was 1.34 µM (active) in assay [1]; 10.7 µM (active) in [2]; 0.952 µM (active) in assay [3]; 8.49 µM (active) in assay [4]; 9.52 µM (active) in [5]; 6.01 µM (active) in assay [6]. Moreover, the Potency was 6.74 µM (active) in [7]; 6.01 µM (active) in [8]; 6.74 µM (active) in [20]; 19 µM (active) in assay [11]; 8.49 µM (active) in assay [12]; 1.07 µM (active) in assay [13]. Further, the Potency in assay [14] is 2.13 µM (active); in assay [15] it was 19 µM (active); in assay [17], 19 µM (active). For the same molecule, the Potency entry in assay [19], in assay [10], in [16] and in [18] was “inactive” in each case.

Take `Cc1cc(N)c(S(=O)(=O)O)cc1Cl`: the Potency entry in [1], in assay [2], in assay [4], in [5], in [6] and in assay [7] was “inactive” in each case. Also, the Potency entry in assay [8], in [19], in assay [9], in assay [10], in assay [11] and in assay [12] was “inactive” each time. Further, the Potency result in assay [13], in [15], in assay [16], in assay [17] and in assay [18] was “inactive” each time. Further, the max response in [3] is 1.42%.

As to `CCOC(=O)/C=C(C)/C=C/C=C(C)/C=C/c1c(C)cc(OC)c(C)c1C`, the Potency entry in assay [1], in assay [2], in [4], in [5], in assay [6] and in assay [7] was “inactive” each time. Also, the Potency result in assay [8], in assay [19], in assay [9], in assay [10], in assay [20] and in [11] was “inactive” in each case. Further, the Potency result in assay [12], in assay [14], in [15], in assay [16], in assay [17] and in [18] was “inactive” each time.

With `CCCCN1CCCC[C@H]1C(=O)Nc1c(C)cccc1C`, the Potency result in assay [1], in assay [2], in assay [4], in assay [5], in assay [6] and in [7] was “inactive” each time. Moreover, the Potency entry in assay [8], in assay [19], in assay [9], in assay [10], in assay [11] and in assay [12] was “inactive” in each case. The Potency entry in [13], in [14], in [15], in assay [16], in [17] and in assay [18] was “inactive” each time.

As for `CCCCCCCC/C=C\CCCCCCCCOCCO`, the Potency is 3.19 µM (active) in assay [1]; 3.19 µM (active) in assay [3]; 63.7 µM (active) in [7]; 63.7 µM (active) in [8]; 63.7 µM (active) in [20]; 3.19 µM (active) in assay [13]. For the same molecule, the Potency in assay [18] was 63.1 µM (active). Also, the Potency entry in [2], in [4], in assay [6], in assay [19], in assay [10] and in [11] was “inactive” throughout. Moreover, the Potency result in [15] and in [16] was “inactive” each time.

Take `C=CC(=O)OCC(CO)(COCC(COC(=O)C=C)(COC(=O)C=C)COC(=O)C=C)COC(=O)C=C`: the Potency in assay [1] is 3.05 µM (active); in [2], 3.42 µM (active); in assay [3], 2.42 µM (active); in [4], 54.3 µM (active); in [6] it was 3.84 µM (active); in [7], 48.4 µM (active). Also, the Potency in [8] was 15.3 µM (active); in assay [9], 43.1 µM (active); in [20], 21.6 µM (active); in assay [12] it was 5.43 µM (active); in assay [18], 15.2 µM (active). The Potency entry in assay [19], in [10], in assay [11], in assay [16] and in assay [17] was “inactive” throughout.

Regarding `NC(=O)N1C(=O)C(C(=O)c2cc(Cl)cs2)c2cc(F)c(Cl)cc21` (stereo unspecified), the Potency entry in [1], in [2], in assay [4], in assay [5], in assay [7] and in assay [9] was “inactive” in each case. For the same molecule, the Potency entry in assay [10], in [12], in assay [13], in [14], in assay [15] and in [17] was “inactive” each time. The max response in assay [3] was -0.493%.

Take `CC(C)(C)C(=O)OCOC(=O)C1N2C(=O)CC2S(=O)(=O)C1(C)C` (stereo unspecified): the Potency result in assay [1], in assay [2], in assay [4], in [6], in assay [8] and in assay [19] was “inactive” in each case. Further, the Potency result in assay [9], in assay [10], in [20], in assay [11], in assay [12] and in assay [13] was “inactive” each time. Besides, the Potency result in assay [14], in [15], in assay [16] and in assay [18] was “inactive” in each case. For the same molecule, the max response in assay [3] is 5.75%.

For the molecule `CC(C)CCCCCCCCCCCCCCC(=O)O`, the Potency entry in [1], in assay [2], in assay [4], in assay [5], in [6] and in assay [7] was “inactive” in each case. The Potency entry in [8], in [19], in [9], in assay [10], in [20] and in assay [11] was “inactive” in each case. The Potency entry in [12], in assay [15], in assay [17] and in assay [18] was “inactive” in each case.

In the case of `CCCCCOC(=O)CCCC`, the Potency entry in [1], in assay [2], in assay [4], in [5], in assay [6] and in [7] was “inactive” each time. The Potency result in assay [8], in [19], in [9], in assay [10], in assay [20] and in assay [11] was “inactive” in each case. In addition, the Potency entry in [12], in assay [13], in assay [14], in [15], in [16] and in assay [17] was “inactive” throughout. Besides, the Potency entry in assay [18] was “inactive”.

Values taken from PubChem BioAssay (Tox21).
